From PubChem BioAssay AID1159580 (chemical genetic matrix, 2015)
“And” between values parts separate entries of the source, which are not always exact repeats. Equal entries are not always repeated. Out of some 5,500 compounds screened, about 2,000 (36%) were called active. Another 18% or so got no clear call; they are omitted. The list shows a part of the results. Unmarked numbers belong to inactive results. Rule as the data show it: active = normalized growth mostly below about 0.91 (no sharp cut-off); inconclusive = no clear call, values can overlap the other calls; inactive = mostly above about 0.92.

Assay: chemical genetic growth profiling, strain panel (AID 1159580);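 also: tested at 20 µM; growth read once vehicle control cultures reached saturation at 30 °C; 1 = growth at the plate median or of vehicle wells; lower values mean less growth of the strain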
Conditions: S. cerevisiae deletion strains, growth OD

## COC(=O)[C@@]1(C)CCC[C@]2(C)c3ccc(O)c(C(C)C)c3CCC12 (stereo not given in full)
Locus YAL021C, strain ccr4, stronger effect = lower value
  normalized growth: 1.08
Locus YAL026C, strain drs2, stronger effect = lower value
  normalized growth: 0.929
Locus YAL030W, strain snc1, stronger effect = lower value
  normalized growth: 0.85 (active)
Locus YBL061C, strain skt5, stronger effect = lower value
  normalized growth: 0.617 (active)
Locus YBR009C, strain hhf1, stronger effect = lower value
  normalized growth: 0.364 (active)
Locus YBR021W, strain FUR4, stronger effect = lower value
  normalized growth: 0.646 (active)
Locus YBR023C, strain chs3, stronger effect = lower value
  normalized growth: 0.793 (active)
Locus YBR171W, strain sec66, stronger effect = lower value
  normalized growth: 0.946
Locus YBR229C, strain ROT2, stronger effect = lower value
  normalized growth: 0.875 (active)
Locus YBR231C, strain swc5, stronger effect = lower value
  normalized growth: 0.705 (active)
Locus YBR279W, strain paf1, stronger effect = lower value
  normalized growth: 0.941
Locus YCL011C, strain gbp2, stronger effect = lower value
  normalized growth: 0.652 (active)
Locus YCL016C, strain dcc1, stronger effect = lower value
  normalized growth: 0.847 (active)
Locus YCL029C, strain bik1, stronger effect = lower value
  normalized growth: 0.804 (active)
Locus YCL069W, strain vba3, stronger effect = lower value
  normalized growth: 0.977
Locus YCR088W, strain abp1, stronger effect = lower value
  normalized growth: 0.971
Locus YDL005C, strain med2, stronger effect = lower value
  normalized growth: 0.944
Locus YDL035C, strain GPR1, stronger effect = lower value
  normalized growth: 0.912
Locus YDL040C, strain nat1, stronger effect = lower value
  normalized growth: 0.928 (active)
Locus YDL074C, strain BRE1, stronger effect = lower value
  normalized growth: 0.174 (active)
Locus YDL101C, strain DUN1, stronger effect = lower value
  normalized growth: 0.894 (active)
Locus YDL185W, strain tfp1, stronger effect = lower value
  normalized growth: 0.956
Locus YDL192W, strain arf1, stronger effect = lower value
  normalized growth: 0.344 (active)
Locus YDR001C, strain nth1, stronger effect = lower value
  normalized growth: 0.978
Locus YDR069C, strain doa4, stronger effect = lower value
  normalized growth: 0.89 (active)
Locus YDR101C, strain arx1, stronger effect = lower value
  normalized growth: 0.782 (active)
Locus YDR137W, strain rgp1, stronger effect = lower value
  normalized growth: 0.134 (active)
Locus YDR159W, strain sac3, stronger effect = lower value
  normalized growth: 0.29 (active)
Locus YDR162C, strain NBP2, stronger effect = lower value
  normalized growth: 0.595 (active)
Locus YDR195W, strain ref2
  normalized growth: 0.189 (active)
Locus YDR297W, strain sur2, stronger effect = lower value
  normalized growth: 0.566 (active)
Locus YDR318W, strain mcm21, stronger effect = lower value
  normalized growth: 0.788 (active)
Locus YDR334W, strain swr1, stronger effect = lower value
  normalized growth: 0.998
Locus YDR335W, strain msn5, stronger effect = lower value
  normalized growth: 0.965
Locus YDR388W, stronger effect = lower value
  normalized growth: 0.942
Locus YDR392W, strain spt3, stronger effect = lower value
  normalized growth: 0.283 (active)
Locus YDR502C, strain sam2, stronger effect = lower value
  normalized growth: 0.773 (active)
Locus YEL003W, strain gim4, stronger effect = lower value
  normalized growth: 0.929
Locus YEL037C, strain rad23, stronger effect = lower value
  normalized growth: 0.988
Locus YEL061C, strain CIN8 (second series), stronger effect = lower value
  normalized growth: 0.981
Locus YEL061C, strain CIN8, stronger effect = lower value
  normalized growth: 0.803 (active)
Locus YER015W, strain faa2, stronger effect = lower value
  normalized growth: 0.793 (active)
Locus YER016W, strain bim1, stronger effect = lower value
  normalized growth: 0.825 (active)
Locus YER110C, stronger effect = lower value
  normalized growth: 1
Locus YER111C, strain swi4, stronger effect = lower value
  normalized growth: 0.995
Locus YER155C, strain BEM2 (second series), stronger effect = lower value
  normalized growth: 0.891
Locus YER155C, strain BEM2, stronger effect = lower value
  normalized growth: 0.128 (active)
Locus YER167W, strain BCK2, stronger effect = lower value
  normalized growth: 0.796 (active)
Locus YFR010W, strain ubp6, stronger effect = lower value
  normalized growth: 0.952
Locus YGL078C, strain dbp3, stronger effect = lower value
  normalized growth: 0.935
Locus YGL086W, strain mad1, stronger effect = lower value
  normalized growth: 0.729 (active)
Locus YGL167C, strain pmr1, stronger effect = lower value
  normalized growth: 0.374 (active)
Locus YGL173C, strain kem1, stronger effect = lower value
  normalized growth: 0.832 (active)
Locus YGL227W, strain vid30, stronger effect = lower value
  normalized growth: 0.97
Locus YGL240W, strain doc1, stronger effect = lower value
  normalized growth: 0.772 (active)
Locus YGL248W, strain PDE1, stronger effect = lower value
  normalized growth: 0.828 (active)
Locus YGL253W, strain hxk2, stronger effect = lower value
  normalized growth: 0.951
Locus YGR135W, strain pre9, stronger effect = lower value
  normalized growth: 0.957
Locus YGR252W, strain gcn5, stronger effect = lower value
  normalized growth: 0.781
Locus YHR013C, strain ard1, stronger effect = lower value
  normalized growth: 1.01
Locus YHR027C, strain rpn1, stronger effect = lower value
  normalized growth: 0.499 (active)
Locus YHR030C, strain SLT2, stronger effect = lower value
  normalized growth: 0.493 (active) and 0.19 (active)
Locus YHR079C, strain IRE1 (second series), stronger effect = lower value
  normalized growth: 0.927
Locus YHR079C, strain IRE1, stronger effect = lower value
  normalized growth: 0.502 (active)
Locus YHR094C, strain hxt1, stronger effect = lower value
  normalized growth: 0.897 (active)
Locus YHR129C, strain ARP1, stronger effect = lower value
  normalized growth: 0.518 (active)
Locus YHR142W, strain chs7, stronger effect = lower value
  normalized growth: 0.875 (active)
Locus YHR200W, strain rpn10, stronger effect = lower value
  normalized growth: 0.871 (active)
Locus YIL066C, strain RNR3, stronger effect = lower value
  normalized growth: 0.65 (active)
Locus YIL073C, strain SPO22, stronger effect = lower value
  normalized growth: 1.07
Locus YIL125W, strain kgd1, stronger effect = lower value
  normalized growth: 0.693 (active)
Locus YIR030C, strain dcg1, stronger effect = lower value
  normalized growth: 0.954
Locus YJL092W, strain hpr5, stronger effect = lower value
  normalized growth: 0.979
Locus YJL095W, strain BCK1 (second series), stronger effect = lower value
  normalized growth: 0.689 (active)
Locus YJL095W, strain BCK1, stronger effect = lower value
  normalized growth: 0.277 (active) and 0.318 (active)
Locus YJL115W, strain asf1, stronger effect = lower value
  normalized growth: 0.976
Locus YJL129C, strain trk1, stronger effect = lower value
  normalized growth: 0.593 (active)
Locus YJL134W, strain LCB3, stronger effect = lower value
  normalized growth: 0.815 (active)
Locus YJL154C, strain vps35, stronger effect = lower value
  normalized growth: 0.981
Locus YJL164C, strain tpk1, stronger effect = lower value
  normalized growth: 0.78 (active)
Locus YJL166W, strain qcr8, stronger effect = lower value
  normalized growth: 0.563 (active)
Locus YJL168C, strain set2, stronger effect = lower value
  normalized growth: 1
Locus YJL187C, strain SWE1 (second series), stronger effect = lower value
  normalized growth: 0.638 (active)
Locus YJL187C, strain SWE1, stronger effect = lower value
  normalized growth: 0.73 (active)
Locus YJR043C, strain POL32, stronger effect = lower value
  normalized growth: 0.955
